# An excerpt weighted towards active compounds, which were near 1.3% of everything screened.
# AMA1-RON2 inh: qHTS for Inhibitors of AMA1-RON; Towards Development of Antimalarial Drug Lead: Primary Screen; AlphaScreen AMA1-biotinylated RON2 peptide binding; Potency, µM (series often up to 58.2 µM), for inactives: at the highest dose activity change, negative = inhibition, usual class: inhibitors; 0.2% of 360,000 active; AID 720542, 2013;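 note: 0% = vehicle wells and -100% = peptide control; nearly all actives have a fitted effect of over 45% in size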
#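 AMA1 (3D7) with his tag at 25 nM final met compounds first, then biotinylated RON2 peptide at 25 nM; detection used donor plus acceptor beads, 10 µg/mL apiece, read by AlphaScreen after 30 min at room temperature.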
# Vaccinia mCherry: qHTS for Stage-Specific Inhibitors of Vaccinia Orthopoxvirus: mCherry Reporter Primary qHTS. Vaccinia virus mCherry reporter infection, fluorescence. Potency, µM (top dose mostly 36.5 µM), without a hit: at the top dose activity change, negative = inhibition, usual class: inhibitors. 0.63% of 310,000 active; calls by dose curve; tested in A549 cells; note: nearly all actives have a fitted effect of over 35% in size
# Vaccinia Venus: qHTS for Stage-Specific Inhibitors of Vaccinia Orthopoxvirus: Venus Reporter Primary qHTS | Vaccinia virus Venus reporter expression, fluorescence | Potency, µM (top dose mostly 36.5 µM), for inactives: top-dose activity change, negative = inhibition, actives largely listed as inhibitors | 0.46% of 330,000 active | AID 720580, 2013; calls by dose curve; tested in A549 cells; note: nearly all actives have a fitted effect of over 30% in size
# LmPK inh: qHTS Assay for Inhibitors of Leishmania Mexicana Pyruvate Kinase (LmPK); purified LmPK, Kinase-Glo ATP luminescence, 1 h; Potency, µM (highest dose often 57.5 µM), without a hit: at the highest dose activity change, negative = inhibition, actives largely listed as inhibitors; 0.37% of 290,000 active; Q27686
# Target sequence (Q27686 whole entry, looked up): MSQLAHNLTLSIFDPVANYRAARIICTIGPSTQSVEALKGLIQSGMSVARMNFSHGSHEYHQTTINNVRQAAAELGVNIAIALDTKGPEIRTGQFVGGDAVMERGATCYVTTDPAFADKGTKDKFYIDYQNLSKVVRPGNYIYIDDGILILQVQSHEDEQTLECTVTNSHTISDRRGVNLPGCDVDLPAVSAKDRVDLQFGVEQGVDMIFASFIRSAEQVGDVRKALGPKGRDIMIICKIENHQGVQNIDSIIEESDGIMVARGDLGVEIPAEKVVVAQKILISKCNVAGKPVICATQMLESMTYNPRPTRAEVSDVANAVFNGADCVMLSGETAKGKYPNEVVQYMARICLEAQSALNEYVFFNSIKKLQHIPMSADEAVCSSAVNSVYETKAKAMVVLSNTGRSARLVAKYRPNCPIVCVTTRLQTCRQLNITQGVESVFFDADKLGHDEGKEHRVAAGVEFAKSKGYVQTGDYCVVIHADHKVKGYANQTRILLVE
#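 Purified LmPK (0.1 nM) converted ADP (0.1 mM) to ATP with PEP (0.5 mM) in imidazole buffer pH 7.2 with KCl and MgCl2, 1 h at room temperature. ATP was read by Kinase-Glo luminescence; data normalized to uninhibited and no-enzyme controls.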
# Tb PYK inh: qHTS of Trypanosoma Brucei Inhibitors; pyruvate kinase (Trypanosoma brucei), Q57TT1; TbPYK enzyme, Kinase-Glo Plus ATP luminescence, 45 min; Potency, µM (highest dose often 76.8 µM), for inactives: at the top dose activity, negative = inhibition, hits mostly inhibitors; 0.12% of 410,000 active; note: nearly all actives have a fitted effect of over 50% in size
#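 T. brucei PYK with substrate was exposed to pin-transferred compounds across a concentration series, then started with 130 uM ADP (final). After 45 min at room temperature, Kinase-Glo Plus luminescence was read, normalized and curve-fitted.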
# RE007 growth inh: qHTS Assay for Inhibitors of the HIV-1 protein Vpr; S. pombe RE007 Vpr strain, BacTiter-Glo ATP luminescence, 24 h; 0.21% of 360,000 active; Potency, µM (highest dose often 92.2 µM), inactives show top-dose activity change, negative = less growth, most hits filed as inhibitors; active = well fitted falling curve with a large enough effect; inconclusive = small, poorly fitted or top-dose-only effect; inactive = no such curve, though single readings can be large or run the other way; note: nearly all actives have a fitted effect of over 50% in size
#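 Fission yeast strain RE007, carrying one chromosomally integrated HIV-1 vpr copy, was seeded at OD 0.01 in PMG+AL medium with 23 nL pinned compound. After 24 h at 30 °C and 99% humidity, viability was read by BacTiter-Glo luminescence.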
# Starred values were filed as active, the others as inactive; i = inactive; ? = inconclusive; . = no result given; ! = not active in a repeat; [ ] = remark or other dose. Unless noted, calls come from the whole dose curve; as a rule, active = well fitted curve in the direction sought with a large enough effect; inconclusive = small, poorly fitted or top-dose-only effect, or another doubt; inactive = no such curve, though single readings can be large; an effect the other way counts as inactive or inconclusive. Unless noted, % is set by controls: 0 for no effect and ±100 for the full control effect; potency is the fitted concentration of half-maximal effect.
SMILES,AMA1-RON2 inh,Vaccinia mCherry,Vaccinia Venus,LmPK inh,Tb PYK inh,RE007 growth inh
COc1cccc(Nc2ccccc2C(=O)O)c1,-8%,i,-14%,0%,-8%,1%
Oc1c(C(Nc2ccccn2)c2ccccc2F)ccc2cccnc12 (centres undefined),.,-6%[7.34 µM],-2%[7.34 µM],.,52%,.
CCc1cc(-c2n[nH]c(=S)n2-c2ccccc2C)cs1,33%,.,.,28µM*,?,5%
O=C(C[n+]1cccc2cccc(O)c21)c1ccc(F)cc1,.,-12%,-6%,.,.,.
O=C1CC(=O)N(CCNc2ncc(C(F)(F)F)cc2Cl)C(=O)N1,-3%,.,-14%,-1%,-5%,0%
Cc1ccc(-n2nnc(-c3cccnc3)n2)cc1,13%,i,-14%,.,-1%,-13%
COc1ccc(-n2ncc3c(N4CCCCC4)ncnc32)cc1,0%,-19%,-23%,16µM*,-11%,-8%
Cc1cc(Nc2sc(C(=O)c3ccc(F)cc3)c(N)c2C(=O)Nc2ccc(F)cc2)ccc1Cl,.,5µM*,?,.,0%,.
C(=N\Nc1nc2ccccc2[nH]1)/c1ccc2ncccc2c1,37%,1.6µM*,0.89µM*,-19%,-3%,0%
Cc1cccc(CNC(=O)c2cnn(-c3ncc(C)c(-c4cccs4)n3)c2C2CC2)n1,.,-14%,5%,.,.,.
Clc1ccc(SCc2csc(N3CCOCC3)n2)cc1,?,-3%,-15%,-3%,-3%,-12%
CC(=C/c1ccccc1)/C=N/n1c(-c2ccco2)n[nH]c1=S,48%,.,.,-21%,.,-15%[3.69 µM]
C[C@](N)(Cc1ccc(O)c(O)c1)C(=O)O,11µM*,-5%,-9%,3%,-7%,7%[18.4 µM]
COc1cccc(/C=C2\SC(=S)N(CCC(=O)NCCc3ccc(O)cc3)C2=O)c1,-8%,11µM*,?,4%,-2%,1%
O=C(Nc1cc(Cl)ccc1Cl)C1CCCO1 (centres undefined),-8%,-8%,-13%,-1%,-1%,?
CC(=O)/C(=N/Nc1ccc([N+](=O)[O-])cc1)N1CCCc2ccccc21,2%,-20%,-6%,8%,1%,2%
C=CCc1ccc(OC)cc1,9%,2.2µM*!,4µM*!,.,-3%,-2%
CCCCOCc1cc(CN2CCN(c3cccc(Cl)c3)CC2)c(O)c2ncccc12,.,?,-27%,.,-1%,.
CCOc1cc(/C=N/NC(=O)Cc2ccc(C(F)(F)F)cc2[N+](=O)[O-])c(Br)cc1OC,0%,-8%,-5%,6%,-6%,3%
Cc1cnc(-n2ncc(C(=O)N(CCO)C(C)C)c2-c2cccs2)nc1-c1ccc(F)cc1,.,-18%,-16%,.,.,.
COC(=O)CNc1c(-c2ccccn2)nc2ccc(Br)cn12,22%,.,.,16µM*,-5%,-16%
C[C@@H]1[C@H](O)[C@@H](C)C=CC=CCCC=CC=CC=CC=C[C@H](O[C@H]2O[C@@H](C)[C@H](O)[C@@H](N)[C@@H]2O)CC2O[C@](O)(C[C@@H](O)[C@H](O)CC[C@@H](O)C[C@@H](O)C[C@@H](O)CC(=O)O[C@H]1C)C[C@H](O)[C@H]2C(=O)O,.,.,.,.,0%,.
Cc1cccc(OCc2n[nH]c(=S)n2C2CCCCC2)c1,8%,?,-22%,18µM*,13µM*,1%
COC(=O)C1=C(C)NC(=O)/C1=C\c1cc(C)n(-c2ccccc2F)c1C,2%,-16%,7%,0%,-15%,2%
Cn1cc(-c2cnc3c(NC=O)cc(-c4cccc(C(F)(F)F)c4)cn23)cn1,45%,10µM*,?,.,0%,2%[18.4 µM]
SMILES,AMA1-RON2 inh,Vaccinia mCherry,Vaccinia Venus,LmPK inh,Tb PYK inh,RE007 growth inh
CN(Cc1cnc2ccccn12)C(=O)c1cc(NC(=O)c2ccccc2)cc2ncn(C3CCCC3)c12,.,-13%,-15%,.,.,.
Cc1ccccc1NC(=O)CSc1nnc(-c2ccco2)c(-c2ccco2)n1,?,.,.,5%,20µM*,4%
CCCCN(CC)CCNC(=O)c1cc2c(-c3ccc(Cl)cc3)nn(C)c2s1,-18%,10µM*,?,-6%,-5%,-21%
O=C(Nc1cnn(Cc2ccc(Cl)c(Cl)c2)c1)C12CC3CC(CC(C3)C1)C2,-16%,18µM*,?,4%,-5%,3%
COc1cccc(/C=N/Nc2nnc(C)n2N)c1O,93%,7.1µM*,?,4%,-3%,15%
COc1ccc(NC(=O)CN2CCCN(S(=O)(=O)c3ccc(Br)cc3)CC2)c(OC)c1,.,-5%,-9%,.,1%,.
CCn1c(-c2ccccc2F)nc2cc(NC(C)=O)cc(C(=O)NC(c3ccccn3)C(F)(F)F)c21 (centres undefined),.,i,-29%,.,.,.
Cc1cc(C)cc(NC(=O)C2CC23CCN(Cc2ccc4ncccc4c2)CC3)c1 (centres undefined),.,-3%,0%,.,.,.
CCCSC1=N/C(=C\C=C\c2ccco2)C(=O)S1,11µM*,-11%,0%,9%,-10%,-12%
O=C1C=CC(=O)N1c1ccc(-c2nc3ccccc3o2)cc1,-4%,i,-14%,.,11µM*,6.3µM*
Cc1cc(C)nc(/N=c2/ssnc2Cl)c1,2%,-10%,25%,4%,-25%,-3%
COc1ccc2nc(C)cc(Nc3ccc(N4CCN(C)CC4)cc3)c2c1,-11%,?,10µM*,-2%,-3%,-2%
COc1ccc(N2CCN(C(=O)CS(=O)(=O)c3cccc4nsnc34)CC2)cc1,.,-11%,-12%,.,0%,.
COc1cc(OC)c(-c2nn3c(-c4ccco4)nnc3s2)cc1OC,-6%,11µM*,?,-1%,-10%,2%
C=CCN(CC=C)Cc1c(O)ccc2c1oc(=O)c1ccccc12,21µM*,i,-3%,.,-22%,-16%
NC(=O)CSc1nnc(-c2ccc(S(=O)(=O)N3CCCC3)cc2)o1,8%,?,3.2µM*,4%,-13%,6%
COc1cc(SSc2cc(OC)cc([N+](=O)[O-])c2N)c(N)c([N+](=O)[O-])c1,?,.,.,16%,2.8µM*,?

# High-throughput results as filed in PubChem.
